Data as given in ChEMBL document CHEMBL4513146, “CO-ADD screening of Karazin Kharkiv National University (Ukraine) compounds”.
Measured potencies and affinities stand elsewhere.

What was measured:
[1] = test system: Klebsiella pneumoniae; settings: Concentration 32 ug.mL-1;; ASSAY_TEST Inhibition of Bacterial Growth; detection method Absorption (OD600); MEDIA CAMHB; plate type 384well; NBS; CORNING #3640; time 18 hr
[2] = test system: Candida albicans; settings: Concentration 32 ug.mL-1; ASSAY_TEST Inhibition of Fungal Growth; detection method Absorption (OD530)
[3] = test system: Cryptococcus neoformans; settings: Concentration 32 ug.mL-1; ASSAY_TEST Inhibition of Fungal Growth; detection method Resazurin; Absorption (OD600-OD570); plate type 384well; NBS; CORNING #3640

| Compound | Inhibition [1] | Inhibition [2] | Inhibition [3] |
| --- | --- | --- | --- |
| CSc1ccc(CNC(=O)Cn2nc3c(N4CC(C)CC(C)C4)nccn3c2=O)cc1 (stereo not drawn) | 6.58% | 0.13% | -5.38% |
| CCc1nnc2c(S(=O)(=O)N(Cc3cccc(F)c3)c3ccc(F)cc3)cccn12 | -0.41% | 1.06% | -2.23% |
| CCCCN(C)C(=O)CSc1nnc2c(=O)n(Cc3ccc(F)cc3)ccn12 | 14.76% | -0.35% | -33.57% |
| COc1cccc(Oc2nccn3c(=O)n(CC(=O)Nc4ccc(Br)cc4F)nc23)c1 | 17.17% | 0.55% | -10.01% |
| Cc1cc(C)cc(N(Cc2ccccc2F)S(=O)(=O)c2cccn3c(C)nnc23)c1 | 2.04% | 1.9% | -4.5% |
| COc1cccc(-n2ccn3c(SCc4cc(C)ccc4C)nnc3c2=O)c1 | 8.78% | 2.61% | -5.92% |
| Cc1nnc2ccc(S(=O)(=O)N(Cc3ccc(F)cc3)c3ccc(Cl)cc3)cn12 | 9.19% | 1.14% | -10.26% |
| CSc1cccc(NC(=O)Cn2nc3ccc(SC4CCCCC4)nn3c2=O)c1 | 4.23% | 0.23% | -8.34% |
| CCc1ccccc1NC(=O)CSc1nnc2ccc(C(=O)Nc3cccc(F)c3)cn12 | 6.52% | 8.2% | -4.61% |
| CCOc1ccc(NC(=O)CSc2nnc3c(=O)n(-c4ccc(OCC)cc4)ccn23)cc1 | 13.96% | 2.39% | -11.05% |
| Cc1cc(C)c(C(=O)CSc2nnc3c(=O)n(-c4ccc(F)c(F)c4)ccn23)cc1C | 9.61% | 5.94% | -8.7% |
| CC(=O)Nc1ccc(NC(=O)CSc2nc3ccccc3n3cnnc23)cc1 | 2.19% | 32.46% | -15.75% |
| COc1ccc(-c2cc3c4nnc(SCC(=O)Nc5cccc(C)c5C)n4ccn3n2)cc1 | 2.16% | 3.48% | -22.8% |
| CC(C)c1ccc(NC(=O)Cn2nc3c(N4CCCCC4)nccn3c2=O)cc1 | 10.38% | 4.27% | -12.25% |
| O=c1c2nnc(SCc3ccccc3F)n2ccn1-c1ccc(F)cc1 | -2.87% | 2.17% | -5.92% |
| COc1ccccc1N1CCN(C(=O)CSc2nc3ccccc3n3c(C(C)C)nnc23)CC1 | 6.45% | -2.8% | -16.67% |

| Compound | Inhibition [1] | Inhibition [2] | Inhibition [3] |
| --- | --- | --- | --- |
| Cc1cc(NC(=O)Cn2c(=O)c3nnc(C(C)C)n3c3ccccc32)ccc1Br | 7.01% | 3.1% | -11.52% |
| COc1ccc(NC(=O)Cn2nc3ccc(-c4ccc(C)c(C)c4)nn3c2=O)cc1OC | 6.13% | 32.8% | -43% |
| COc1ccc(NC(=O)CSc2nnc3c(=O)n(-c4ccc(Br)cc4)ccn23)cc1 | 8.82% | 5.75% | -12.25% |
| COc1ccc(NC(=O)Cn2nc3c4cc(-c5ccc(Cl)cc5)nn4ccn3c2=O)c(OC)c1 | 16.21% | 1.15% | -23.56% |
| O=C(Cn1nc2ccc(SCc3ccc(Cl)cc3)nn2c1=O)Nc1ccc2c(c1)OCO2 | 15.3% | 22.84% | -22.42% |
| COc1cc(NC(=O)Cn2nc3c(N4CCCC(C)C4)nccn3c2=O)cc(OC)c1 (stereo not drawn) | 5.76% | 3.21% | -46.51% |
| Cc1cccc(Oc2nccn3c(=O)n(CC(=O)NCCCc4ccccc4)nc23)c1C | 15.41% | 0.59% | -6.84% |
| Cc1ccc(Sc2nccn3c(=O)n(CC(=O)N4CCN(c5ccccc5F)CC4)nc23)c(C)c1 | 9.62% | 0.22% | -25.75% |
| Cc1ccc(F)cc1NC(=O)CSc1nnc2ccc(C(=O)Nc3cccc(F)c3)cn12 | 2.35% | -0.79% | -3.99% |
| Cc1ccc(CNC(=O)c2ccc3nn(CC(=O)Nc4ccc(C(F)(F)F)cc4)c(=O)n3c2)cc1 | 8.75% | 7.7% | -15.23% |
| O=C(Cn1nc2nc(Nc3ccc(F)cc3)ccn2c1=O)NCc1ccc(F)cc1Cl | 11.65% | 1.62% | -8.71% |
| Cc1nnc2ccc(S(=O)(=O)N(Cc3ccccc3F)c3cccc(F)c3)cn12 | 4.31% | 10.13% | -4.32% |
| Cc1ccc(-n2ccn3c(=O)n(Cc4ccccc4)nc3c2=O)cc1C | -0.96% | 0.88% | -10.01% |
| COc1cccc(-n2ccn3c(SCC(=O)NCc4ccco4)nnc3c2=O)c1 | 16.06% | 4.76% | -13.76% |
| CC(=O)c1cccc(NC(=O)Cn2c(=O)c3nnc(C(C)C)n3c3ccccc32)c1 | 4.91% | 5.31% | -19.11% |
